Source: PubChem
ERp5 block: blocks human ERp5 reductase activity on insulin. Q15084. ERp5 insulin aggregation, absorbance 650 nm, 90 min. inhibition, % at 9.99 µM. actives 0.05% (n = 350,000);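 active means mean replicate inhibition above about 25%, with every replicate also reaching it, limit read from the data, passing the limit was not always enough; inconclusive means only one of those two criteria met; inactive means neither criterion met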
Rtt109 Vps75: blocks Candida albicans Rtt109/Vps75 acetyltransferase activity | purified Rtt109/Vps75, ThioGlo CoA-SH fluorescence, 4 h | actives 0.16% (n = 330,000) | AID 540336 | inhibition, % at 34.9 µM;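 active means inhibition of at least 50% in every replicate; inconclusive means best replicate reaches 50% inhibition but some replicates fall short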
Target sequence (Q5AAJ8 whole entry, looked up): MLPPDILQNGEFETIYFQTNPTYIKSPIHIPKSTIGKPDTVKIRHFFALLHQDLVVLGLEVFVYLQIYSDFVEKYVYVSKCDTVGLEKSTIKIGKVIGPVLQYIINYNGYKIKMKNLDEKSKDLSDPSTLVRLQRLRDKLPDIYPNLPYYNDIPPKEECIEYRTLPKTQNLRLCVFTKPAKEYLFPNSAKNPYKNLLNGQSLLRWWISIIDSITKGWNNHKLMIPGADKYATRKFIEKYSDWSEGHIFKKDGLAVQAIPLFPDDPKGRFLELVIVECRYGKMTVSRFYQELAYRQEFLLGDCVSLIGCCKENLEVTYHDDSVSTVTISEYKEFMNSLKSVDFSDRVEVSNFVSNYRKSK
PDI turbidity: inhibitors of human protein disulfide isomerase; P07237; inhibition, % at 10 µM; AID 588391; PDI insulin aggregation turbidity, A650, 90 min; actives 0.052% (n = 350,000);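 active means mean inhibition across replicates of 30% or more, whatever share of single replicates reach that level; inconclusive means mean inhibition below 30% while every single replicate reaches 30%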
DENV2 CPE: DENV2-induced cell death inhibition; DENV2-infected cells, cytopathic effect rescue, plate reader; CPE inhibition, % at 9.99 µM; actives 1.7% (n = 350,000); AID 651640; in the data active means CPE inhibition above about 20%, passing the limit was not always enough; inconclusive means no clear call, values can overlap the other calls; tested in BHK-21 cells;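 further: 0% = median of neutral control wells and 100% = median of positive control wells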
SIRT5 inh: inhibitors of human sirtuin-5 desuccinylase; Q9NXA8; Purified SirT5, succinyl-peptide AMC, trypsin-coupled fluorescence; inhibition, % at 15 µM; actives 1.1% (n = 330,000); AID 652115; in the data active means inhibition above about 15%; inconclusive means no clear call, values can overlap the other calls
* marks the source's active call; other numbers are inactive results; u = inconclusive; x = no result given; ! = a repeat was not active. This is a sample that favours compounds with a hit; in the whole collection about 2.3% have one here.

SMILES	ERp5 block	Rtt109 Vps75	PDI turbidity	DENV2 CPE	SIRT5 inh
C[C@H](CO)N1C[C@H](C)[C@H](CN(C)Cc2ccncc2)Oc2ncc(Br)cc2C1=O	2	x	17	85*!	-3
Cc1ccc(S(=O)(=O)Nc2ccc3c(c2)CC(=O)N([C@H](C)CO)C[C@@H](C)[C@H](CN(C)CC2CCCCC2)O3)cc1	-3	x	x	8	10
CCc1cc2c(cc3c(=O)n(CC(=O)NCCCN4CC(C)CC(C)C4)ncn32)s1 (configuration not stated)	-6	-5	x	64*	0
C[C@@H]1CN([C@H](C)CO)C(=O)c2cc(/C=C/c3ccccc3)cnc2O[C@@H]1CN(C)C(=O)c1ccc2c(c1)OCO2	-1	x	x	-1	-11
CCC(=O)N[C@H]1C=C[C@H](CC(=O)NCc2cc(F)cc(F)c2)O[C@@H]1CO	1	x	x	u	2
CS(=O)(=O)N1[C@@H]2c3ccc(-c4ccc(F)cc4)c(=O)n3C[C@H]1[C@H](CO)[C@H]2C(=O)NCC1CC1	-1	x	x	121*	-32
COc1ccccc1CC(=O)NNS(=O)(=O)c1ccc([N+](=O)[O-])cc1	-6	5	3	-9	25*
COc1ccc(S(=O)(=O)Nc2ccc3c(c2)C(=O)N([C@H](C)CO)C[C@H](C)[C@@H](CN(C)C(=O)Cc2ccccc2)OCCCC[C@@H](C)O3)cc1	-1	x	x	10	1
O=C(c1cnccn1)N1CC[C@@H]2[C@@H](CO)Nc3ccc(-c4ccccc4F)cc3[C@@H]21	1	x	x	114*	1
C[C@@H]1CN([C@H](C)CO)C(=O)c2cc(NC(=O)c3ccccc3)ccc2O[C@@H](C)CCCCO[C@@H]1CN(C)S(=O)(=O)c1ccc(F)cc1	2	x	x	98*	6
O=C(C[C@H]1CC[C@@H]2[C@H](COC[C@@H](O)CN2C(=O)Nc2ccccc2)O1)NCc1ccncn1	-1	x	x	-2	-1
O=C(O)C1=C[C@@H](C2CCCC2)C[C@@H](OCCCCO)O1	3	x	x	8	-2
COc1ccc2c3c(n(C)c2c1)[C@@H](CO)N(Cc1ccccc1Cl)CC31CN(C(=O)CC2CC2)C1	-3	x	x	14	12
c1ccc(-c2nnc(-c3ccco3)o2)cc1	x	-9	-4	x	x
COc1ccccc1-c1ccc2c(c1)O[C@H](CN(C)S(=O)(=O)c1ccc(C)cc1)[C@H](C)CN([C@H](C)CO)S2(=O)=O	-1	x	x	5	4
Cc1ccc2ccc(C(Nc3ccccc3)c3ccccc3)c(O)c2n1 (configuration not stated)	2	x	x	35*	3
C[C@H](CO)N1C[C@H](C)[C@@H](CN(C)C(=O)CCCN(C)C)OCCCC[C@H](C)Oc2ccc(NC(=O)CCCN(C)C)cc2C1=O	0	x	x	85*	6
CC(C)CC#Cc1ccc2c(c1)O[C@H](CN(C)C(=O)c1cccc(F)c1)[C@@H](C)CN([C@H](C)CO)S2(=O)=O	4	x	x	-2	22*
CC1C=NC(S(=O)(=O)N2CC[C@@H]3[C@@H](CO)N(C)c4ccc(-c5ccc(F)cc5)cc4[C@@H]32)=N1 (some centres not stated)	x	x	x	21*	x
CC(C)(OC(=O)c1ccc(C(F)(F)F)cc1)c1cc2ccccc2c(=O)o1	0	5	-3	-4	x
CC(=O)Nc1ccc(C(=O)N2CCN(C(=O)c3ccco3)CC2)cc1	2	-9	-2	x	17*
C[C@@H]1CCCCO[C@@H](CN(C)CC2CCCCC2)[C@H](C)CN([C@@H](C)CO)C(=O)c2cc(NS(=O)(=O)c3ccc(Cl)cc3)ccc2O1	x	x	x	-24	x
COc1ccc2c3c([nH]c2c1)[C@H](CO)N(C)CC31CN(S(=O)(=O)c2ccc(C)cc2)C1	1	x	x	1	x
COc1cccc(N2CC(C(=O)Nc3ccc(F)cc3)CC2=O)c1 (configuration not stated)	2	28	-3	27*	0
CC(C)CC(=O)N1CCN(Cc2ccccc2[N+](=O)[O-])CC1	8	0	-9	1	32*
SMILES	ERp5 block	Rtt109 Vps75	PDI turbidity	DENV2 CPE	SIRT5 inh
COc1ccc2c3c([nH]c2c1)[C@H](CO)N(C(=O)CN(C)C)CC31CN(Cc2ccccc2)C1	3	x	x	6	x
CS(=O)(=O)N1CC2(C1)[C@@H](c1ccccc1)[C@@H](CO)N2CCC(F)(F)F	-3	x	x	20*	-6
CN(C)c1cccc(C(=O)Nc2ccc(S(=O)(=O)Nc3nccs3)cc2)c1	x	1	6	x	x
CC(C)c1ccccc1OCC(=O)Nc1ccc2[nH]ncc2c1	8	2	5	-3	18*
Cn1c2ccccc2c(=O)c2cc(C#Cc3ccccn3)ccc21	0	-6	-7	3	3
COc1ccccc1-c1ccc2c(c1)O[C@@H](CN(C)C)[C@@H](C)CN([C@H](C)CO)S2(=O)=O	-1	x	x	8	-10
C[C@@H]1CCCCO[C@@H](CN(C)C(=O)Nc2ccc3c(c2)OCO3)[C@@H](C)CN([C@@H](C)CO)C(=O)c2cc(NC(=O)Cc3ccccc3)ccc2O1	x	x	x	12	x
Cc1cc(C)c(OCCCNC2CCCC2)c(Br)c1	2	-5	-6	28*	x
C[C@@H]1CCCCO[C@@H](CN(C)C(=O)Cc2ccccc2)[C@H](C)CN([C@H](C)CO)C(=O)c2cc(NS(=O)(=O)c3ccc(Cl)cc3)ccc2O1	2	x	x	85*	3
COc1ccc(S(=O)(=O)Nc2ccc3c(c2)C(=O)N([C@H](C)CO)C[C@H](C)[C@H](CN(C)Cc2ccccc2)OCCCC[C@@H](C)O3)cc1	x	x	x	-7	x
C[C@H]1CN([C@@H](C)CO)C(=O)Cc2cc(NC(=O)C3CCCCC3)ccc2O[C@@H]1CN(C)Cc1ccc(-c2ccccc2)cc1	0	x	x	u	-4
O=C(CCN1C(=O)S/C(=C/c2ccccc2)C1=O)Nc1ccc(C(=O)O)c(O)c1	0	2	-2	5	4
Cc1ccc(S(=O)(=O)N2CCCCC2)cc1NC(=O)CCCOc1ccccc1	3	1	1	-8	-3
O=C(O)c1ccccc1-c1ccc(C=c2sc3nc4cc(Br)cnc4n3c2=O)o1	2	x	-4	u	30*
COc1ccc(-c2nnc3ccc(SCC(=O)N4CCCCC4)nn23)cc1OC	-4	5	7	30*	1
Cc1nn(Cc2ccc(Cl)cc2)c(C)c1NC(=O)c1ccc([N+](=O)[O-])cc1	-5	-1	-17	34*	-3
Cc1ccc(S(=O)(=O)Nc2ccc3c(c2)C(=O)N([C@@H](C)CO)C[C@H](C)[C@@H](CN(C)S(=O)(=O)c2ccc(F)cc2)OCCCC[C@@H](C)O3)cc1	2	x	x	8	15
O=C(Nc1ccn(CCCN2CCN(c3ncccn3)CC2)c(=O)n1)OCc1ccccc1	-6	x	-6	6	-1
C[C@@H]1CCCCO[C@H](CN(C)CC2CCCCC2)[C@@H](C)CN([C@H](C)CO)C(=O)c2cc(NS(=O)(=O)c3ccccc3)ccc2O1	1	x	x	28*	-14
